# Mm-Cpn inhibitor – Inhibitors of TCP-1 ring complex (TRiC) of Methanococcus maripaludis (MmCpn): qHTS. Chaperonin Mm-Cpn (Methanococcus maripaludis). purified Mm-Cpn ATPase, ADP Transcreener TR-FRET. Potency, µM (series often up to 76.9 µM), inactives show at the highest dose activity, negative = inhibition, usual class: inhibitors. hit rate 0.031% among 330,000. AID 504842, 2011; active = well fitted inhibition curve with a large enough effect; inconclusive = small, poorly fitted or top-dose-only effect; also: potency is read from the fitted curve at half-maximal effect; % is scaled to controls: 0 for no effect and ±100 for the full control effect; nearly all actives have a fitted effect of over 80% in size
#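 Quantitative HTS used 25 nM Mm-CPN and 10 uM ATP in magnesium/KCl Tris buffer, pH 7.4, with 1 mM DTT. Hydrolysis ran 30 min at 37°C; ADP was read by HTRF.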
# D3 antag – qHTS of D3 Dopamine Receptor Antagonist: qHTS; D3R cells, DiscoveRx beta-arrestin luminescence, antagonist mode; stronger effect = lower value; max response, negative = inhibition, %; AID 652054, 2013; D(3) dopamine receptor (Homo sapiens), P35462; hit rate 2.5% among 360,000; in the data active = max response below about -50%; inconclusive = no clear call, values can overlap the other calls; also: % is scaled to controls: 0 for no effect and ±100 for the full control effect
#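 Cells expressing the human receptor were seeded at 1500 cells/well, incubated overnight at 37 degrees C in 5% CO2, then exposed to library compounds with dopamine controls for 90 minutes at 37 degrees C before luminescent detection.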
# DRD3 agonist – qHTS of D3 Dopamine Receptor Agonist: qHTS. D3R DiscoveRx beta-arrestin cells, luminescence, 90 min. AID 652048, 2013. hit rate 0.58% among 410,000. D(3) dopamine receptor (Homo sapiens), P35462. max activation, %; in the data active = max activation above about 30%; also: 0% is about no effect
#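 Agonist mode: compounds and dopamine controls were applied to plated cells for 90 min at 37 degrees C after an overnight attachment at 1500 cells/well. Luminescent read-out followed 30 - 60 minutes at room temperature with DiscoveRx detection reagent.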
# TSG101-PTAP inh – qHTS Assay for Iinhibitors of HIV-1 Budding by Blocking the Interaction of PTAP/TSG101. Tumor susceptibility gene 101 protein (Homo sapiens), Q99816. Fluorescence polarization, FITC-PTAP peptide / Tsg101 binding. Potency, µM (titrated, usually from 115 µM), for the others: at the top dose activity change, negative = inhibition, most hits filed as inhibitors. 340,000 tested, under 10 active. AID 493005, 2010; active = well fitted inhibition curve with a large enough effect in the main read-out, with a control signal flat, not every such curve was filed as active; inconclusive = small, poorly fitted or top-dose-only effect, or effect the other way, or a change in a side signal; inactive = no such curve, though single readings can be large or run the other way; also: potency is read from the fitted curve at half-maximal effect; % of control where 0% means no effect
#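 FP read-out: FITC-PTAP peptide, 50 nM final, binding Tsg101 binding domain, 10 uM final; 20 min, r.t.; 10 mM HEPES pH 7.5, 0.15 M NaCl, 0.01% Tween 20, 3 mM EDTA, 0.1 mM TCEP.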
# Rango-impB inh – qHTS Assay for Inhibitors of Rango (Ran-regulated importin-beta cargo) - Importin beta complex formation; Rango CFP/YFP FRET sensor + importin beta, 45 min; Potency, µM (doses to about 92.2 µM), for the others: top-dose inhibition of complex formation; hit rate 0.031% among 340,000; AID 540263, 2011;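 also: potency is read from the fitted curve at half-maximal effect; 0% = DMSO wells and 100% = buffer wells lacking importin beta; nearly all actives have a fitted effect of over 15% in size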
# Target sequence (Q14974 whole entry, looked up): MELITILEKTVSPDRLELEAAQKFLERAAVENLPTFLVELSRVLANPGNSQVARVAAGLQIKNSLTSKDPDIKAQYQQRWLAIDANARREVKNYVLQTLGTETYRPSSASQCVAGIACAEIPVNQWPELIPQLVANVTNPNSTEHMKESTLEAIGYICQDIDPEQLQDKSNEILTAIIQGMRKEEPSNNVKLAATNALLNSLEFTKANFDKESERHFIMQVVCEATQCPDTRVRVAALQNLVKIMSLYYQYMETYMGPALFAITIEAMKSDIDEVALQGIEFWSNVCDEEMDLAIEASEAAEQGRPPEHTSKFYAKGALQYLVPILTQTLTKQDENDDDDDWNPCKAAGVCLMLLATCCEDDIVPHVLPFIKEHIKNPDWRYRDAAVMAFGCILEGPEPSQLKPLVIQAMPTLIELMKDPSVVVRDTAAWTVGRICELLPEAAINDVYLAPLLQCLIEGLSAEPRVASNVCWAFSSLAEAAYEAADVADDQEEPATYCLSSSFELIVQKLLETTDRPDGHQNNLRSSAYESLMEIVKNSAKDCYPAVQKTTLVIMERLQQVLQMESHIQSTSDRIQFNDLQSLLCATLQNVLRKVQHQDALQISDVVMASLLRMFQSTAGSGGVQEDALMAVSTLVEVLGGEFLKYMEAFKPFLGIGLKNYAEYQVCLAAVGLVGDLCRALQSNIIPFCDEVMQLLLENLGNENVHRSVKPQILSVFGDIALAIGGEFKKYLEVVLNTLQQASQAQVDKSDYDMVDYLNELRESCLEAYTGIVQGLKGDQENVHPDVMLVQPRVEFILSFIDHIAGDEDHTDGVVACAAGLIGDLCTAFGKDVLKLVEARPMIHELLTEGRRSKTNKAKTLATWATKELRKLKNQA
#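 FRET biosensor (snurportin 1 IBB flanked by EYFP and cerulean), 50 nM, with compound 5 min, then 0.125 microM importin beta in PBS, 1 mM DTT, 0.02% Tween-20, 0.1% BSA. CFP/YFP ratio read after 45 min at room temperature; pre-read flags interference.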
# Rango dissoc inh – qHTS Assay for Inhibitors of RanGTP induced Rango (Ran-regulated importin-beta cargo) - Importin beta complex dissociation. hit rate 0.071% among 340,000. Potency, µM (top dose mostly 46.1 µM), inactives show at the highest dose activity change, negative = inhibition. Biochemical FRET Rango-importin beta, RanGTP-induced dissociation. Snurportin-1 (Homo sapiens) + GTP-binding nuclear protein Ran (Homo sapiens) + Importin …; also: potency is read from the fitted curve at half-maximal effect; % of control where 0% means no effect; nearly all actives have a fitted effect of over 45% in size
#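 Rango/importin beta premix (0.1/0.25 uM final), PBS + 1 mM DTT + 0.02% Tween-20 + 0.1% BSA; cpd 5 min RT; FRET pre-read; + RanGTP-RCC1 (0.6 uM Ran, 2 mM GTP, 0.2 uM RCC1); 45 min RT; FRET post-read, ex 430, em 486/530 nm.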
# Numbers without * were called inactive; u = inconclusive; x = no result shown; ! = not active in a repeat. The list is not random: actives were taken first. Their share in the collection is about 2.9%. Unless noted, calls follow the shape of the full dose curve.
SMILES,Mm-Cpn inhibitor,D3 antag,DRD3 agonist,TSG101-PTAP inh,Rango-impB inh,Rango dissoc inh
COc1ccc(NC(=O)CCN2CCN(c3ccc(F)cc3)CC2)cc1,1.1%,-97.9*,7.9,-5.8%,2.0%,13.1%
O=C(NCCN1CCN(c2ccccc2)CC1)C1CCCN(S(=O)(=O)c2cnc[nH]2)C1 (stereo unspecified),-1.7%,-63.3*,24.5,-3.1%,6.5%,16.9%
CCN1C(=O)[C@H]2[C@@H](c3ccc(-c4ccc(C(C)=O)cc4)c(OC)c3)N3CCCC[C@@]3(C(=O)OC)[C@H]2C1=O,-3.1%,-28.4,-20.5,-1.0%,-1.2%,-7.1%
Cc1cccc(S(=O)(=O)c2cn(Cc3ccccc3)c3cc(N4CCCCC4)c(F)cc3c2=O)c1,x,x,-10.0,x,x,x
Cc1csc2ncnc(NC3CCN(Cc4ccccc4)CC3)c12,2.4%,-89.9*,-13.8,0.7%,1.9%,-0.3%
CN(C)c1ccc(O)c2c1C[C@H]1C[C@H]3[C@H](N(C)C)C(=O)C(C(N)=O)=C(O)[C@@]3(O)C(=O)C1=C2O,x,x,73.3*!,x,x,x
Cc1ccc(NC(=O)c2nc(S(=O)(=O)Cc3ccccc3C)ncc2Cl)cc1C,0.2%,-73.7*,-31.8,-2.9%,-0.3%,-15.7%
COc1ccc([C@H]2CC(=O)C=C(c3ccc(CNC(=O)OC(C)(C)C)cc3)C2)cc1,-3.5%,88.8,49.3*,-0.7%,3.6%,1.3%
CCc1noc(C)c1C(=O)N1CCCC(C(=O)c2cc(F)ccc2OC)C1 (stereo unspecified),1.5%,-11.3,11.2,-4.5%,3.0%,9.0%
CC(C)c1ccccc1OCCCCN1CCCCC1,x,-103.4*,-21.7,-4.4%,-2.2%,1.1%
CC(=O)C1=C(C)NC(=O)NC1c1ccccc1OCC(=O)NCCc1ccccc1 (stereo unspecified),0.9%,-63.8*,4.6,x,-3.0%,-0.2%
CC1(C)CC(=O)C(C=Nc2ccc(C(=O)c3ccccc3)cc2N=CC2=C(O)CC(C)(C)CC2=O)=C(O)C1,-8.0%,-118.5*,-24.2,-3.1%,u,u
Cc1nc(N2CCCC2)ncc1C(=O)NCc1ccccc1Cl,x,x,2.4,x,x,x
Cc1ccc(C(NC(=O)C2CCN(CCOc3ccccc3)CC2)c2ccccn2)cc1 (stereo unspecified),x,-69.8*,7.4,x,x,x
CCOc1cc(C2CC(=O)Nc3c2c(C)nn3-c2nc(C)cc(C)n2)ccc1O (stereo unspecified),x,x,8.4,x,x,x
O=C(/C=C/c1ccccc1)NC(NC(=S)Nc1cccc(O)c1)C(Cl)(Cl)Cl (stereo unspecified),2.9%,-61.7*,-12.2,-0.1%,0.8%,-7.5%
Cn1c(CCCNC(=O)c2ccccc2)nc2ccccc21,0.5%,-53.9*,0.3,-2.1%,-1.9%,-25.1%
CC(NNC(=O)c1ccccc1)c1ccccc1 (stereo unspecified),x,x,3.3,x,x,x
CC(=O)C1=C(c2ccccc2)NC(=O)NC1c1ccccc1OCC(=O)Nc1ccccc1 (stereo unspecified),-0.4%,-2.1,0.3,-1.7%,0.9%,12.6%
O=C(c1ccc2c3c(cccc13)CC2)C1CCCN(Cc2ccc(OCCO)cc2)C1 (stereo unspecified),-3.3%,-97.4*,-1.4,-3.1%,-1.2%,3.6%
CN(C)c1ccc(-c2ccnc3c2CC(C)(C(=O)Nc2ccc(F)c(Cl)c2)O3)cc1 (stereo unspecified),x,-23.7,69.3*,x,x,x
COc1cc(Cl)c(C)cc1NC(=O)CC1Oc2ccccc2NC1=O (stereo unspecified),x,x,1.3,x,x,x
CC(=O)c1ccc(OCC(O)CN2CC(C)OC(C)C2)cc1 (stereo unspecified),-0.2%,-55.0*,-2.2,-0.9%,-0.8%,1.2%
COC(=O)c1ccc(NC(=O)C(C)Sc2nc(=O)cc(N)n2CCc2ccccc2)cc1 (stereo unspecified),x,x,3.8,x,x,x
COc1cc2sc(-c3ccc(S(C)(=O)=O)cc3)c(C(=O)NCc3ccc(C)o3)c2cc1OC,50.1µM*,80.3,13.6,x,-1.6%,-2.7%
SMILES,Mm-Cpn inhibitor,D3 antag,DRD3 agonist,TSG101-PTAP inh,Rango-impB inh,Rango dissoc inh
O=C(NC1CCCC1)C1CCCN(S(=O)(=O)c2cnc[nH]2)C1 (stereo unspecified),1.3%,3.7,2.4,-10.4%,-0.7%,27.7%
COc1ccc(/C=N/Nc2ccc([N+](=O)[O-])cc2)cc1O,-3.3%,-52.6*,-9.9,-3.7%,u,u
CN1C/C(=C/c2ccccc2[N+](=O)[O-])C(=O)/C(=C\c2ccccc2[N+](=O)[O-])C1,x,-90.4*,-27.3,-6.0%,u,-22.5%
COc1cc(/C=C/c2ccc3cccc(O)c3n2)cc(OC)c1OC,0.7%,-63.7*,-26.6,-3.2%,-4.5%,-3.7%
O=[N+]([O-])c1ccc(OCCCCCN2CCOCC2)cc1,0.0%,-23.2,-12.7,-2.1%,3.5%,9.2%
Cc1ccc(C(=O)NCC(=O)OCc2cc(=O)n3nc(C4CC4)sc3n2)cc1,x,x,8.1,x,x,x
COc1ccc(/C=C/C(=O)NC(=S)Nc2ccc(S(=O)(=O)Nc3cc(OC)ncn3)cc2)cc1,-0.6%,-26.6,8.9,0.7%,-2.9%,-8.1%
CCN(CC)CCNC(=O)C1CCC(=O)N(c2ccc(OC)cc2)C1c1ccc(F)cc1 (stereo unspecified),-6.9%,-66.6*,-9.6,-2.4%,-2.4%,3.9%
CC(C)c1ccc(NC(=O)C2(C)Cc3c(-c4ccc(C(N)=O)cc4)ccnc3O2)cc1 (stereo unspecified),x,-54.3*,-18.3,x,x,x
Cc1nc2ccccc2n1CC(=O)NN,-0.7%,-4.6,-0.4,-0.4%,0.6%,0.7%
COc1cc(NC(=O)Cn2c(SCc3ccc(F)cc3)nc3cccnc32)cc(OC)c1,x,x,-3.0,x,x,x
N#CC[C@H](c1ccccc1)N1CCN(Cc2ccccc2)CCC1=O,-3.2%,-10.0,34.3*,-5.2%,-2.6%,-4.0%
CCCSc1ncc(Cl)c(C(=O)Nc2c(C(=O)Nc3ccc(C)cc3)oc3ccccc23)n1,x,x,4.5,x,x,x
COc1ccc(N2CC(NC(=O)COc3ccc4ccccc4c3)CC2=O)cc1OC (stereo unspecified),x,x,8.9,x,x,x
COC(=O)c1cc(OC)c(OC)cc1NC(=S)Nc1cccc(Cl)c1,-0.9%,-65.8*,-9.3,2.4%,-0.1%,-17.3%
O=C1Nc2c(Cl)cc(Cl)cc2C1=O,x,-92.8*,-12.2,1.1%,2.8%,-17.5%
